Source: PubChem BioAssay AID588591 (National Center for Advancing Translational Sciences (NCATS), 2011)
About 4,700 (1.2%) of roughly 390,000 compounds were called active. Where a call stands in place of a potency, no number is given. About 4% were inconclusive and are not listed. The call rests on the fitted dose curve; in most records, active means well fitted inhibition curve with a large enough effect; inconclusive means small, poorly fitted or top-dose-only effect, or another doubt; inactive means no such curve, though single readings can be large or run the other way. Only a selection was taken, and actives are over-represented in it overall.
Potency means the concentration at half of the fitted maximal effect.

Each compound was assayed against DNA polymerase eta (Homo sapiens) (UniProt Q9Y253) (assay: qHTS for Inhibitors of Polymerase Eta). Details: recombinant Pol eta, fluorescent DNA replication assay; series mostly up to 114 µM.
Chain of DNA polymerase eta (Homo sapiens) (Q9Y253 whole entry, looked up): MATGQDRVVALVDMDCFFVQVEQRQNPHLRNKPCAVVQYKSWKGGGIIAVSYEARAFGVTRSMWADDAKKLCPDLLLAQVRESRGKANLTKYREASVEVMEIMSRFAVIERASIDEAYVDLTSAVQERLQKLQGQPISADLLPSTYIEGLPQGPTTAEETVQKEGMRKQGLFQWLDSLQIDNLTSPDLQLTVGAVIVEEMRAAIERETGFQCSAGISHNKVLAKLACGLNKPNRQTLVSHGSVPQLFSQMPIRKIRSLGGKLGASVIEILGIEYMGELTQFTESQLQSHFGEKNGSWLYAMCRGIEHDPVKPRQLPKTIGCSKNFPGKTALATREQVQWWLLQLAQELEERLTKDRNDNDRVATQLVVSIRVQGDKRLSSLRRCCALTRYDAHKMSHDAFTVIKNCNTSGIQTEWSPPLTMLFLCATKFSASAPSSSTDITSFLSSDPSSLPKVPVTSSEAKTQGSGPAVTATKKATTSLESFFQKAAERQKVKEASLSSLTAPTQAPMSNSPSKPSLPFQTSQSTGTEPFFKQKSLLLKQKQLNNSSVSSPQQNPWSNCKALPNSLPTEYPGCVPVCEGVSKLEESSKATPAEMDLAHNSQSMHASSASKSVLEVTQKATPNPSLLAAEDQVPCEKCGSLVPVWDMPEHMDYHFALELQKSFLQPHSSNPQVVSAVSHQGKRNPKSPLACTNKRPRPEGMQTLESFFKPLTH
In short: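 Fluorescent replication assay: 50 nM final substrate added after a 15 min room-temperature compound preincubation with 10 nM enzyme. Signal taken at 0 min and again at 10 min.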
`O=C(NCC12CC3CC(CC(C3)C1)C2)c1cc2nc(-c3ccccc3)cc(C(F)(F)F)n2n1` was tested, and the Potency was “inactive”.
In the case of `O=C(O)C1CCN(c2ccc([N+](=O)[O-])cc2[N+](=O)[O-])CC1`, the Potency is reported as 25.1 µM (active).
`Cc1ccccc1S(=O)(=O)N1[C@@H](c2cccc(Cl)c2)C(C(=O)O)=CC[C@H]1c1ccc(Cl)cc1` was tested, and the Potency was 89.1 µM (active).
For `CC(C)c1ccc(Cn2c(COc3ccccc3)nc3ccccc32)cc1`, the Potency was “inactive”.
In the case of `COC(=O)c1ccc(NC(=O)CSc2n[nH]c(-c3ccccc3)n2)cc1`, the Potency is reported as “inactive”.
In the case of `Cc1ccc(/C=C2\CCn3c2nc2cc(C(=O)O)ccc2c3=O)c(C)c1`, the Potency is reported as 79.4 µM (active).
For `O=c1[nH]n2c(=O)c3c([nH]c2c1N=Nc1ccccc1)CCC3`, the Potency was 31.6 µM (active).
With `CCOc1ccc(N(C)S(=O)(=O)c2cc(-c3cnc(C)o3)ccc2OC)cc1` the Potency was “inactive”.
For `CCCNC(=O)c1ccc2c(c1)ncn2-c1ccc(C)cc1C`, the Potency was “inactive”.
`CCNC(=O)c1sccc1-n1cccc1` was tested, and the Potency was “inactive”.
With `COc1ccc(OCc2n[nH]c(=S)n2N)cc1` the Potency was “inactive”.
`COc1ccc(OC)c2sc(N3CCN(C(=O)C4COc5ccccc5O4)CC3)nc12` (stereo not drawn) was tested, and the Potency was “inactive”.
With `COc1cccc(CNS(=O)(=O)c2ccc3c(c2)CC(C)N3C(=O)C2CCC2)c1` (stereo not drawn) the Potency was “inactive”.
`O=C(CN1CCN(c2ncc(C(F)(F)F)cc2Cl)CC1)Nc1ccc2c(c1)OCO2` was tested, and the Potency was “inactive”.
For `CCOCCCn1c(SCC(=O)Nc2ccc(CC)cc2)nc2ccccc2c1=O`, the Potency was “inactive”.
In the case of `Cc1ccc(CNC(=O)C2CCN(S(=O)(=O)c3ccc4nc5c(c(C(=O)O)c4c3)CC(C)CC5)CC2)cc1` (stereo not drawn), the Potency is reported as “inactive”.
For `Cc1ccc(C)c(Cn2c(C(=O)O)c(CNCc3cccs3)c3ccccc32)c1`, the Potency was “inactive”.
In the case of `COc1ccc(OC)c(NC(=O)N[C@H](Cc2ccccc2)C(=O)NN)c1`, the Potency is reported as “inactive”.
For `O=C(O)c1cccc2c1C(=O)N(C1CCCC1)C2`, the Potency was “inactive”.
`CN(c1ccccc1)S(=O)(=O)c1ccc(Cl)c(C(=O)OCC(=O)NCc2ccco2)c1` was tested, and the Potency was 31.6 µM (active).
In the case of `COc1ccc(C)cc1Nc1nc2ccccc2c2nnc(C)n12`, the Potency is reported as “inactive”.
With `CC(=O)c1sc(N2C(=O)c3oc4ccccc4c(=O)c3C2c2ccc(C)cc2)nc1C` (stereo not drawn) the Potency was “inactive”.
For `COc1ccc(C2C(=O)N(C3CCCCC3)CC(=O)N2Cc2ccccc2Cl)cc1OC` (stereo not drawn), the Potency was “inactive”.
In the case of `O=C(NC1CCCCC1)C1CCCN(S(=O)(=O)c2ccc(Br)s2)C1` (stereo not drawn), the Potency is reported as “inactive”.
In the case of `CC(C)(C)CC(=O)Nc1nnc(SCC(=O)NCc2cccs2)s1`, the Potency is reported as “inactive”.
With `Cc1ccc(CSc2oc(-c3cccs3)nc2S(=O)(=O)c2ccc(C)cc2)cc1` the Potency was “inactive”.
In the case of `COc1ccccc1OCC(=O)Nc1nnc2n1CCS2`, the Potency is reported as “inactive”.
For `CCOC(=O)c1c(C)[nH]c2c1-c1ccccc1C(=O)C2=O`, the Potency was 3.16 µM (active).
For `Cn1ccc(=Nc2ccc(NC(=O)c3ccc(N=c4ccn(C)c5ccc([N+](=O)[O-])cc45)cc3)cc2)cc1`, the Potency was 5.62 µM (active).
In the case of `CCCCn1c(=N)c(S(=O)(=O)c2ccccc2)cc2c(=O)n3cccc(C)c3nc21`, the Potency is reported as “inactive”.
In the case of `COc1ccc(C)cc1N(C)C(=O)c1c(C)oc2ncnc(N3CCOCC3)c12`, the Potency is reported as “inactive”.
With `CCOC(=O)c1c(SCC(=O)Nc2cccc(C)c2C)nc(=O)[nH]c1C` the Potency was “inactive”.
`Cc1ccc(Cn2c(C)nc3c(c2=O)c2nc4ccccc4nc2n3Cc2ccco2)cc1` was tested, and the Potency was 22.4 µM (active).
With `Cc1cc(NC(=O)CSc2ncc(C(=O)Nc3ccc(Cl)cc3)c(=O)n2C)no1` the Potency was “inactive”.
For `Cc1ccc(OCC(=O)OCc2cc(=O)n3nc(C4CC4)sc3n2)cc1`, the Potency was “inactive”.
In the case of `Cc1cccc(NC(=O)c2ccc(F)c(S(=O)(=O)N(C)C3CCCCC3)c2)c1`, the Potency is reported as “inactive”.
`Cc1cccc(NC(=O)NC2(C)CCS(=O)(=O)C2)c1` (stereo not drawn) was tested, and the Potency was “inactive”.
In the case of `CCCN(CCC)C(=O)C(Cc1ccccc1)NS(=O)(=O)c1ccc2c(c1)c(=O)n(C)c(=O)n2C` (stereo not drawn), the Potency is reported as “inactive”.
In the case of `CCN(CC)CCNc1ncnc2c1cnn2-c1cc(Cl)ccc1C`, the Potency is reported as “inactive”.
`Cc1ccc2nc(N3C(=O)C(O)=C(C(=O)c4ccco4)C3c3cccc(O)c3)sc2c1` (stereo not drawn) was tested, and the Potency was 50.1 µM (active).
In the case of `Cc1cccc(N2CCN(c3ccc(C(=O)O)cc3NC(=O)c3ccccc3F)CC2C)c1` (stereo not drawn), the Potency is reported as “inactive”.
For `Cc1ccnc(NC(=O)CCC(=O)N(CC(=O)NCCc2ccccc2)Cc2cccs2)c1`, the Potency was “inactive”.
In the case of `CCc1ccc(NC(=O)c2sc3nc4c(cc3c2N)CN(CC)CC4)cc1`, the Potency is reported as “inactive”.
With `Cc1c(OC(C)C(=O)N[C@@H](Cc2ccccc2)C(=O)O)ccc2c3c(c(=O)oc12)CCCC3` (stereo partly drawn) the Potency was “inactive”.
In the case of `CCCc1cc(-c2n[nH]c(=S)n2CC)c2ccccc2n1`, the Potency is reported as “inactive”.
`COCOc1cc(O)c(C(=O)/C=C/c2ccc(OCOC)c(OCOC)c2)c(OCOC)c1` was tested, and the Potency was “inactive”.
With `O=C(CN1CCSc2ccccc21)N1CCN(c2ccccc2)CC1` the Potency was “inactive”.
With `Cc1ccc(-c2cc(C(F)(F)F)n3ncc(C(=O)N4CCCCC4c4cccnc4)c3n2)cc1` (stereo not drawn) the Potency was “inactive”.
`O=C(c1ccc2c(c1)N(Cc1ccc(Cl)cc1)C(=O)c1ccccc1S2(=O)=O)N1CCCCC1` was tested, and the Potency was “inactive”.
`Cc1ccsc1C(=O)NCCc1ccco1` was tested, and the Potency was 22.4 µM (active).
In the case of `O=C(COC(=O)c1ccccc1O)NCc1ccco1`, the Potency is reported as 79.4 µM (active).
For `CC(NC(=O)CCc1cn(Cc2ccccc2Cl)c2ccccc12)c1ccccc1` (stereo not drawn), the Potency was “inactive”.
In the case of `Cc1ccc2cc(/C=N/Nc3ccc(C(=O)O)cc3)c(Cl)nc2c1`, the Potency is reported as 50.1 µM (active).
With `O=C1CC(c2nnc(Cc3ccc(Cl)cc3)o2)CN1c1ccccc1` (stereo not drawn) the Potency was “inactive”.
With `CCc1ccc(NS(=O)(=O)c2ccc3[nH]cc(C(=O)NCCc4cccc(C)c4)c(=O)c3c2)cc1` the Potency was “inactive”.
In the case of `Cc1ccccc1C(=O)N1CCC(C(=O)Oc2ccc(C#N)cc2)CC1`, the Potency is reported as “inactive”.
With `COc1cc(CNCCSc2nnnn2C)ccc1OCc1ccc(Cl)cc1Cl` the Potency was “inactive”.
`CCSc1nnc2c(n1)OC(c1ccc(OCC(=O)O)cc1)Nc1ccccc1-2` (stereo not drawn) was tested, and the Potency was “inactive”.
With `CC(=O)c1ccc(NC(=O)CSc2nnc(NC(=O)Nc3ccccc3)s2)cc1` the Potency was “inactive”.
With `OC[C@H]1O[C@@H](n2cnc3c(NC4CCCC4)ncnc32)[C@H](O)[C@H]1O` the Potency was “inactive”.
`Cc1ccc2c(=O)c(C(=O)c3ccc(Cl)cc3)cn(CC(=O)NC3CCCCC3)c2n1` was tested, and the Potency was “inactive”.
For `Cc1ccccc1Nc1nn2c(=O)c3ccc(C(=O)NCCc4ccc(Cl)cc4)cc3nc2s1`, the Potency was “inactive”.
With `Cn1c(=O)c2ccccc2n(CC(=O)Nc2ccc3c(c2)OCCO3)c1=O` the Potency was “inactive”.
`Cc1sc(C2C(C#N)=C(N)N(c3cccc(Cl)c3)C3=C2C(=O)CCC3)cc1CN1CCOCC1` (stereo not drawn) was tested, and the Potency was “inactive”.
In the case of `CCOc1ccc(C(=O)N2CCN(CCc3ccccn3)CC2)cc1`, the Potency is reported as “inactive”.
In the case of `Cc1ccc(-c2cc(C(=O)NN)n[nH]2)o1`, the Potency is reported as “inactive”.
For `Cc1ccc(CNC(=O)c2c(O)nc3c(C)cccn3c2=O)cc1`, the Potency was “inactive”.
`O=C(CSC1=Nc2ccccc2C2=NC(CC(=O)NCc3ccco3)C(=O)N12)NCc1ccco1` (stereo not drawn) was tested, and the Potency was 15.8 µM (active).
In the case of `Cc1c(C(=O)Nc2ccccn2)oc2ccc(Br)cc12`, the Potency is reported as 39.8 µM (active).
In the case of `CC(=O)Nc1ccc2c3c(ccc([N+](=O)[O-])c13)CC2`, the Potency is reported as “inactive”.
For `CCN(C(=O)c1sc2cc(OC)ccc2c1Cl)c1ccccc1`, the Potency was “inactive”.
For `CC(Oc1ccc(Br)cc1)C(=O)NCC(c1ccco1)N1CCCCC1` (stereo not drawn), the Potency was “inactive”.
In the case of `CCOc1ccccc1C(=O)NCC(c1ccc(N(C)C)cc1)N1CCCC1` (stereo not drawn), the Potency is reported as “inactive”.
In the case of `COc1ccc2[nH]c3c(C)c4cc[n+](C)cc4c(C)c3c2c1`, the Potency is reported as 1.12 µM (active).
For `CCOc1ccc(-c2nonc2NC(=O)c2oc3ccc(C)cc3c2C)cc1OCC`, the Potency was “inactive”.
For `Cn1c(=O)c2c(-c3ccccc3Br)n(Cc3ccccc3)cc2n(C)c1=O`, the Potency was “inactive”.
In the case of `CCCCc1nn2c(=O)cc(COC(=O)c3ccccc3NC(=O)C(C)(C)C)nc2s1`, the Potency is reported as “inactive”.
`COc1ccc(NC(=O)Cn2c(=O)n(CCC(C)C)c(=O)c3cccnc32)cc1Cl` was tested, and the Potency was “inactive”.
In the case of `Cc1cccc(NC(=O)C2CCN(C(=O)NC3CCCCC3)CC2)c1`, the Potency is reported as “inactive”.
For `CN(C(=O)CSc1nnc(NC(=O)Nc2ccccc2)s1)c1ccccc1`, the Potency was “inactive”.
With `Cc1ccc(Cn2cc(CCC(=O)NCc3ccc(OC(C)C)cc3)c3ccccc32)cc1` the Potency was “inactive”.
With `COc1ccccc1C(=O)N/C(=C/c1ccc2c(c1)OCO2)C(=O)Nc1cccc(C(=O)O)c1` the Potency was “inactive”.
With `CC(C)C1N=C2c3ccccc3N=C(SCC(=O)c3ccc(O)c(O)c3)N2C1=O` (stereo not drawn) the Potency was 2.24 µM (active).
In the case of `Cc1cccc(OCCCC(=O)Nc2sc3c(c2C(N)=O)CCC(C)C3)c1` (stereo not drawn), the Potency is reported as “inactive”.
With `O=C(O)c1cccc(N=NN2CCCCCC2)c1` the Potency was “inactive”.
For `CCc1cccc(NC(=O)CN(C)S(=O)(=O)c2ccc3[nH]c4c(c3c2)CCCC4)c1`, the Potency was “inactive”.
With `O=C(C1=C(O)C(=O)N(c2ncccn2)C1c1cccs1)c1ccco1` (stereo not drawn) the Potency was 79.4 µM (active).
`COc1ccccc1CNC(=O)CCCCn1c(=O)c2ccccc2n(CC(=O)Nc2cc(Cl)ccc2C)c1=O` was tested, and the Potency was “inactive”.
`Cc1ccc(NC(=O)CN2C(=O)CC(C)Sc3ccccc32)c(C)c1` (stereo not drawn) was tested, and the Potency was “inactive”.
For `CCOc1cc(C2C(C(=O)OC)=C(C)NC3=C2C(=O)c2ccccc23)ccc1O` (stereo not drawn), the Potency was “inactive”.
For `NC(=O)c1c(NC(=O)CSc2nnc(-c3ccco3)n2N)sc2c1CCCC2`, the Potency was 12.6 µM (active).
`COc1ccc(CCNC(=O)c2ccc(CSCc3ccc(C)cc3)o2)cc1OC` was tested, and the Potency was “inactive”.
With `Cc1ccc(NC(=O)c2cc3cc(C)ccc3n2C)cc1` the Potency was “inactive”.
`CCOC(=O)c1c(S(=O)(=O)N2CCCC(C(=O)NCc3cccc(C)c3)C2)c(C)n(C)c1C` (stereo not drawn) was tested, and the Potency was “inactive”.
For `COCCNC(=O)CSc1c(C)cnc2c1c(=O)n(C)c(=O)n2C`, the Potency was “inactive”.
For `COc1ccccc1CNC(=O)c1ccc(NC(=O)N2CC(C)Sc3ccccc32)cc1` (stereo not drawn), the Potency was “inactive”.
With `NS(=O)(=O)c1ccc2nc(NC(=O)CS(=O)(=O)c3ccc(F)cc3)sc2c1` the Potency was 79.4 µM (active).
For `COc1ccc(Cl)cc1NC(=O)CSc1nc2ccccc2c2nc(-c3ccccc3)nn12`, the Potency was “inactive”.
